Measured values as given in paper PMC10163288.
A selection follows. No count for the full screen is at hand. Unmarked numbers belong to inactive results.

B1: il2ra_site1_2b5i_sap_12_mot_HHH_b2_04463_af2_000000056_0001_43_55_H_._HHH_b2_02114_af2_0001_0000100003_0000001_1_0001 (protein)
chain: SSSSNEAAREARELMEKLDEAFRRGDEELLEELLEEIEEFLKEQDDKFLRLAMEQVREELSSSSS
B2: il2ra_site2_3nfp_normal_mot_HHH_b1_03557_000000106_0001_41_55_H_._HHH_b2_00561_0001_0000400025_0000001_0_af2pred_0001_1_af2pred_swapped (protein)
chain: SSSSSDEEREEVEELLEEAEHIEDEREVFIVLVEAFFLALELRDPELERLVREFLKEFRSSSSSS
B3: il2ra_site1_1z92_normal_mot_HHH_b1_03515_000000289_0001_1_19_H_._HHH_b1_01554_af2_0001_0000200013_0000001_0 (protein)
chain: SSSSSSEHAARAIVKVLVRVARLSEEQEKELQELAEELVKRGYSLLEIIKILDRVAVELSSSSSS
B4: il2ra_site2_2erj_sap_27_mot_HHH_b1_06697_000000025_0001_41_54_H_._HHH_b2_06097_0001_0000200013_0000001_0_0001 (protein)
chain: SSSSDKLRELYKLAVELMRLVAEGDEERFEEVAEEVRKLVEELDSRTAREILEALERKIKSSSSS
B5: il2ra_site2_3nfp_sap_22_mot_ems_3hM_1278_af2_000000151_0001_43_60_H_._HHH_b2_04893_0001_0000100005_0000001_0_0001 (protein)
chain: SSSSSEELEELIEQARELLEEGDKYEAAQVVLRASRLALELNDPEAARRILELFEEIQRTSSSSS
B6: il2ra_site2_3nfp_sap_18_mot_7f6a3539c8daa08639e4cdbcc6f77908_0001_af2_000000032_0001_16_31_H_._HHH_b1_04314_af2_0001_0000300027_0000001_0_0001 (protein)
chain: SSSSDKSEEYLRIALELLEEAIKAGDEEAARSHLEVAKAAAESHNDEEVEERLEELEELLSSSSS
B7: il2ra_site2_2erj_sap_12_mot_HHH_b1_05666_000000037_0001_42_55_H_._HHH_b2_06677_0001_0000400020_0000001_0_0001 (protein)
chain: SSSSDERLHELYKLANELLRLEFEGDEERIEELLQRVRELAEELKSDAARELVERVEKKLSSSSS
B8: il2ra_site1_1z92_normal_mot_HHH_b2_05027_000000150_0001_42_56_H_._HHH_b2_03014_0001_0000400026_0000001_0 (protein)
chain: SSSSSSSEEWLEELVELVIKRSDDPEEQEELRRLLEELREEGDPELWLELAQLLIEIASSSSSSS
B9: il2ra_site1_3nfp_sap_17_mot_HHH_b1_06312_000000077_0001_1_18_H_._HHH_b1_02603_af2_0001_0000500014_0000001_0_0001_af2pred_0001_af2pred_1 (protein)
chain: SSSSDVEEFLEEIKEELREALEKGDARLAARIFKEASKKLREKGNPELAEELYEFLRKLISSSSS
B10: il2ra_site2_2erj_sap_25_mot_HHH_b1_02841_000000060_0001_43_57_H_._HHH_b1_02445_af2_0001_0000300014_0000001_0_0001 (protein)
chain: SSSSDTEERVEEVLEEARKAYEEGDLHEVYRLAVEAMRIASENNDQEALELVLRFIEELSSSSSS
B11: il2ra_site1_2b5i_sap_8_mot_HHH_b1_04517_000000040_0001_39_52_H_._HHH_b2_05314_0001_0000400027_0000001_0_0001_af2pred_dldesign_0_af2pred (protein)
chain: SSSDPKALAETAAAIVEELEEKYNLNLEQSAVLERLAVELVWKGVSPEEIRRRLEALAKELSSSS
B12: il2ra_site1_1z92_normal_mot_01209686ea234b34325f918445e6eade_0001_af2_000000154_0001_18_33_H_._HHH_b1_01021_0001_0000100004_0000001_0_af2pred_0001_1_af2pred_swa … (protein)
chain: SSSSSDELEEFIEELVKELGLDEEAKETLERLLEKLQEQGVSERAIRRALERMARRMRGSSSSSS
B13: il2ra_site2_3nfp_sap_11_mot_HHH_b1_00882_af2_000000293_0001_1_18_H_._HHH_b1_01194_af2_0001_0000300012_0000001_0_0001 (protein)
chain: SSSSSSSLYELLQEAVEAAKNGNPEEAKEILEQALEEAREAGDEEAEHFIEWFIKAVRSSSSSSS
B14: il2ra_site2_2erj_normal_mot_HHH_b1_04373_af2_000000118_0001_18_33_H_._HHH_b2_00961_af2_0001_0000900028_0000001_1 (protein)
chain: SSSSSDEEEVERRVRELLEEAEKVDLEEAYKLAVEALHLAAENRDPELLRLILEWVEKHSSSSSS
B15: il2ra_site2_3nfp_sap_15_mot_HHH_b1_02990_000000128_0001_41_58_H_._HHH_b1_03794_0001_0000400021_0000001_0_0001 (protein)
chain: SEAEEIIKLIAELLGTPPERVRERVEDAAEIVNRPPEEAAAYLLAQVALELGDPELEKEAKRLSR
B16: il2ra_site2_2erj_sap_28_mot_HHH_b1_08185_000000106_0001_41_55_H_._HHH_b2_03845_af2_0001_0001200037_0000001_0_0001 (protein)
chain: SSSSDEEEERLEELVERAERLLKEGNPEEAWEVLREAATLAWELGDEEIWSRLSKLTAEVASSSS
B17: il2ra_site1_1z92_normal_mot_54e474eed2d0515e81978198f0f96ec2_0001_000000202_0001_15_30_H_._8eb524b276bbb897fd8f0cca34c37a2d_0001_af2_0001_0000300018_0000001_0_a … (protein)
chain: DVEEEIEEALKELGVPPEEIKVVKRDFRLAREAGIPPEQVLRALINAARASGDEELTEALELVLK
B18: il2ra_site1_3nfp_normal_mot_e80b558ee5422d85aa46efdc370d0602_0001_af2_000000114_0001_54_65_H_._HEEHE_2247_0002_0000400019_0000001_0_af2pred_0001_af2pred (protein)
chain: DRQEILQEDAELISKVAGVTSVHVEVENGHVTVTVEADNRRARALLRILREAAKIAGLEVEITIE
B19: il2ra_site2_2erj_normal_mot_HHH_b1_02757_000000121_0001_41_57_H_._HHH_b1_02256_0001_0000700046_0000001_0_af2pred_0001_af2pred (protein)
chain: SSSSSSSVEEEVKELLEQAKHIPDIREALKVLEEADRLALENDNEELLELITRVLRELSSSSSSS
B20: il2ra_site2_2erj_normal_mot_HHH_b2_04744_000000294_0001_42_58_H_._HHH_b1_07967_af2_0001_0000500022_0000001_0 (protein)
chain: SSSSDEEERLEELLKELEELSRKRDFHRFAEVFSEILELVEENNDEEAALIAFRIMREHFGSSSS
B21: il2ra_site1_2b5i_normal_mot_f5ff40796168375b462bec8614a1db4a_0001_1_000000138_0001_53_65_H_._HHH_b2_01775_0001_0000500027_0000001_0_af2pred_dldesign_0_af2pred (protein)
chain: SSSSSSEKRELIQALIDEAKKEEDKRLAKRLLLLALRLARKHNDEELIAEIEALLKELESSSSSS
B22: il2ra_site2_2erj_sap_16_mot_HHH_b2_07792_af2_000000252_0001_18_34_H_._HHH_b1_07975_af2_0001_0000200006_0000001_0_0001 (protein)
chain: SSSSSDTEEEVEELLEQAKRITDLREVYRLAVEALHLAARVQDPELQRLVAEVVEELSRSSSSSS
B23: il2ra_site2_2erj_sap_19_mot_HHH_b2_01275_af2_000000073_0001_23_39_H_._HHH_b1_01063_af2_0001_0000200019_0000001_0_0001 (protein)
chain: SSSSDKLRELYELAVEVLRAVARGDEEEAERLLEEAKELAEELDSPNAREALENNKRLLKSSSSS
B24: il2ra_site2_2erj_sap_14_mot_HHH_b2_01204_af2_000000056_0001_19_34_H_._HHH_b2_03878_0001_0000200011_0000001_0_0001 (protein)
chain: SSSSDWLHELYELASEITRLLAEGDPEEARRLLEELEELAEENDSPNAEEIVERLEKKIESSSSS
B25: il2ra_site1_2b5i_sap_14_mot_HHH_b2_01684_af2_000000128_0001_1_17_H_._HHH_b1_05605_0001_0000200010_0000001_0_0001_af2pred_dldesign_0_af2pred (protein)
chain: SSSSSSSSDRRALLEEANKAFQAGDVEALEALLERAEAAGWEKVARTIRKAIEALLESSSSSSSS
B26: il2ra_site1_2b5i_sap_9_mot_HHH_b2_02740_000000236_0001_1_21_H_._HHH_b1_02398_0001_0000300016_0000001_0_0001 (protein)
chain: SSSSDDELFHEIDELFREASRLFLNGNPEEAEKVLEKAIRLAEEGGDESTAEDLRRFLELLSSSS
B27: il2ra_site2_3nfp_sap_25_mot_HHH_b2_06150_000000217_0001_39_53_H_._HHH_b2_05014_af2_0001_0000300011_0000001_0_0001 (protein)
chain: DEVSEVIWRLREEGDPELAFLLFAVRADVLYKHDPELEEELEKLIELAERDPEKAKELAEELLRR
B28: il2ra_site2_2erj_normal_mot_HHH_b2_01353_af2_000000049_0001_23_39_H_._HHH_b1_04436_af2_0001_0000200013_0000001_0 (protein)
chain: SSSSDEIEELLEKAKELLEKGNPEEAEEVLRRASVAAFENRDHEAFAEIAELLRIVAELEASSSS
B29: il2ra_site1_1z92_sap_28_mot_HHH_b1_00661_af2_000000033_0001_38_50_H_._HHH_b2_00267_af2_0001_0000300009_0000001_0_0001_af2pred_0001_af2pred_1 (protein)
chain: PEELAEQAEELLKNGNPEEAEKVLRELAKELGNEEVFERDLEHAERNLGNPEQALLSLIKALSFV
B30: il2ra_site1_1z92_sap_12_mot_HHH_b2_04974_000000012_0001_1_17_H_._HHH_b1_06150_af2_0001_0000300041_0000001_0_0001_af2pred_dldesign_0_af2pred (protein)
chain: SSSSSSPYQRARDLILEINKARQAGDTEKFDELLAELEKLAKELESNTLLRFIEHARKELSSSSS
B31: il2ra_site2_2erj_normal_mot_HHH_b2_06912_000000039_0001_38_52_H_._HHH_b2_01292_0001_0000100004_0000001_0 (protein)
chain: SSSSSDKEESEKLAEEAHELILRNPERVEEIVEEFRRELEELNDPIAVRYLELVRRDVNSSSSSS
B32: il2ra_site2_3nfp_sap_24_mot_HHH_b1_03818_000000217_0001_1_20_H_._HHH_b1_04518_af2_0001_0000400014_0000001_0_0001 (protein)
chain: SEKDLIEMSLEMIKAHALLHGNEEVQEIVEELERLLEEAKRKNDEELREEVAERAAELIERVLES
B33: il2ra_site2_2erj_normal_mot_HHH_b2_00494_000000216_0001_41_54_H_._HHH_b1_07802_af2_0001_0000300011_0000001_0 (protein)
chain: SSSSNEELRRLYELADEALRLITEGNPEEAEKVLEEARELAERLNSENAREVVEFLEELLESSSS
B34: il2ra_site2_2erj_sap_21_mot_HHH_b2_00938_af2_000000099_0001_43_55_H_._HHH_b1_03152_af2_0001_0000100003_0000001_0_0001 (protein)
chain: SSSSLHEAFEIAVEAAAKISRLHREGNDEEAKRVFEEARERLEELGTENAREHLEHLFKALSSSS
B35: il2ra_site2_3nfp_normal_mot_HHH_b1_00660_af2_000000090_0001_40_57_H_._HHH_b1_02730_0001_0001000022_0000001_0 (protein)
chain: SSSSSDEEVRELLEQLRELIEKNDEEEFERLSREITNLAYELNNFELFALVQELRARFISSSSSS
B36: il2ra_site2_3nfp_normal_mot_HHH_b2_04451_000000238_0001_21_37_H_._HHH_b2_04195_af2_0001_0000200011_0000001_0 (protein)
chain: SSSSSEEEEVRELLEQARELLERGDPYEALELLAEASEIAAKLNNEELARLILELFEKVQKSSSS
B37: il2ra_site2_3nfp_normal_mot_HHH_b2_08209_000000146_0001_1_18_H_._HHH_b1_00160_0001_0000200018_0000001_0 (protein)
chain: SSSSSTEEERERVEELLEEAKEITDPEERKELLAEATQIAYEANDFELFALVADVVFELLSSSSS

molecular target: il2ra, P01589; assay: yeast display titration
Sequence (P01589 whole entry): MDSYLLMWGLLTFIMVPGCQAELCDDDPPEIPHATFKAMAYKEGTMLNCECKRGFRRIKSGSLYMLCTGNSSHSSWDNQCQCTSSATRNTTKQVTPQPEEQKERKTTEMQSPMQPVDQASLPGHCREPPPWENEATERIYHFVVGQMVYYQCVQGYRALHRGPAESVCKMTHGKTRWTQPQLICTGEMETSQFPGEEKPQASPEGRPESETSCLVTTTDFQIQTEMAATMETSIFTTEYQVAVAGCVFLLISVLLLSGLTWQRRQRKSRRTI

Binder	apparent Kd
B1	no binding seen
B2	no binding seen
B3	no binding seen
B4	no binding seen
B5	no binding seen
B6	no binding seen
B7	no binding seen
B8	no binding seen
B9	no binding seen
B10	no binding seen
B11	no binding seen
B12	no binding seen
B13	no binding seen
B14	no binding seen
B15	no binding seen
B16	no binding seen
B17	no binding seen
B18	no binding seen
B19	no binding seen

Binder	apparent Kd
B20	no binding seen
B21	no binding seen
B22	no binding seen
B23	no binding seen
B24	no binding seen
B25	no binding seen
B26	no binding seen
B27	no binding seen
B28	no binding seen
B29	no binding seen
B30	no binding seen
B31	no binding seen
B32	no binding seen
B33	no binding seen
B34	no binding seen
B35	no binding seen
B36	no binding seen
B37	no binding seen
